Mdm2 MdmX PPI: disrupts the human Mdm2-MdmX interaction | SaOS-2 split-luciferase Mdm2/MdmX complementation, luminescence | inhibition, % at 8 µM | hit rate 3% among 330,000 | AID 485346;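 active = inhibition of at least 50% at 8 µM in the primary screen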
Target sequence (O15151 whole entry, looked up): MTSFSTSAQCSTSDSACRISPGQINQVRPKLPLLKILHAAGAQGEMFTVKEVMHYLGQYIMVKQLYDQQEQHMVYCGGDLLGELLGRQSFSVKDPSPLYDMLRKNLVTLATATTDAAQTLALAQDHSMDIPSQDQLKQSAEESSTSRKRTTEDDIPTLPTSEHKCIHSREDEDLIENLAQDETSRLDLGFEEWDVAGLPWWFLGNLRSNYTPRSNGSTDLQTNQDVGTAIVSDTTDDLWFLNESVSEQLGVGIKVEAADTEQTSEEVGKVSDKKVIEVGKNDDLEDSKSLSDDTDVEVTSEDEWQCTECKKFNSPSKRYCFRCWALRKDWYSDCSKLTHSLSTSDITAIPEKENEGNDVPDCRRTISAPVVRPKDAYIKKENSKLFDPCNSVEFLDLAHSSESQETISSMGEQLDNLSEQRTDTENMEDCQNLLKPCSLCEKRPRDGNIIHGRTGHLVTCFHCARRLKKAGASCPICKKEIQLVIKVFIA
Target sequence (Q00987 whole entry, looked up): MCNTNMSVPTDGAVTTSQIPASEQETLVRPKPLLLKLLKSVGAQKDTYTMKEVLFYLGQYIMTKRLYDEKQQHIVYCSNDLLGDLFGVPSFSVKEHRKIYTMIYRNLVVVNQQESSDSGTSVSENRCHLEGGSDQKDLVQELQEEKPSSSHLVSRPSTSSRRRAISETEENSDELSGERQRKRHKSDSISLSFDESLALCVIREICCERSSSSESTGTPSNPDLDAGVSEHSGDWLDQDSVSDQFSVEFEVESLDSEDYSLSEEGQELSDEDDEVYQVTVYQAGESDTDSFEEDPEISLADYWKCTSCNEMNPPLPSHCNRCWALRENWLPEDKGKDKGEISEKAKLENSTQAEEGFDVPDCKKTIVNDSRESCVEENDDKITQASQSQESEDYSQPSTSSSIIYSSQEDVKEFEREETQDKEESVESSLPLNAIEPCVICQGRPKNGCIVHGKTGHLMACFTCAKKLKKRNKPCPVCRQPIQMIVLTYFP
MPTP inh: permeability transition pore inhibition. isolated mouse mitochondria, Ca2+ swelling absorbance, 30 min. inhibition, % at 10 µM. hit rate 1.4% among 360,000. AID 602449;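 active = inhibition of 50% or more, scaled per plate between neutral and stimulator controls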;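 note: 0% = DMSO wells given calcium and 100% = 1 mM EGTA wells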
CSC inhib: blocks cancer stem cells; cancer stem cell-like cells viability, luminescence; inhibition, % at 7.5 µM; hit rate 1.1% among 300,000; AID 2717; in the data active = inhibition above about 75%; tested in HMLE shEcad cells
SKKanGAS inh: inhibitors of SKKanGAS S. pyogenes growth in kanamycin (SK-promoter or general growth effect). AID 1662. hit rate 1.3% among 300,000. BacTiter-Glo, 6 h. inhibition, % at 7.5 µM;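 active = mean replicate score, as percent of positive control median, at least 50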;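 note: strain carries kanamycin resistance gene driven by streptokinase promoter and grows in 40 µg/ml kanamycin; loss of luminescence reflects streptokinase promoter inhibition or plain growth inhibition; 0% = median of DMSO wells and 100% = positive control at its reference dose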
NR3A LBD binder: modulates the human NR3A ligand-binding domain; NR3A LBD differential scanning fluorimetry, Tm shift; 0% = protein alone, 100% = glycine-bound protein; Tm shift relative to glycine control, % at 25 µM; hit rate 2.5% among 340,000; AID 1259313;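 active = melting temperature shift of at least 10% of the positive control shift, at one fixed dose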
Beta apoptosis: beta cell apoptosis inhibition; INS-1E cytokine-induced death, ATP luminescence, 48 h; percent of positive-control rescue, neutral wells zero; protection from apoptosis, % (concentration not given with the values); hit rate 0.8% among 300,000; AID 435005;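 active = Every replicate reaches about 75%, or at least half do and their mean reaches it too, limit read from the data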;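 note: 0% = cytokine-treated negative control wells and 100% = positive control rescue; higher means more ATP so stronger rescue from cytokine killing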
* marks the source's active call; other numbers are inactive results; u = inconclusive; x = not tested or not shown. Shown are actives, neighbours in structure and some others; about 6.9% of the full set was active somewhere.

SMILES | Mdm2 MdmX PPI | MPTP inh | CSC inhib | SKKanGAS inh | NR3A LBD binder | Beta apoptosis
CCOC(=O)C1=CN(Cc2cccc(-c3ccc(F)cc3)c2)S(=O)(=O)N(C)C1C (configuration not stated) | 22.2 | 1.9 | x | x | 12.7* | x
CCN1CCN(C(=O)c2ccc(CSc3ccc(C)cc3)cc2)CC1 | 4.7 | -0.1 | 154.9* | 10.9 | 0.7 | -17.7
CN(C)S(=O)(=O)c1ccc(NC(=O)CSc2ncnc3ccccc23)cc1 | 31.1 | 1.2 | 0.2 | -0.9 | -8.5 | -3.5
O=C(NCc1ccco1)c1ccc(Cn2c(=O)c3sccc3n(Cc3cccc(F)c3)c2=O)cc1 | 21.0 | -3.0 | -5.7 | 9.2 | -3.8 | 1.5
Cc1ccc(-n2nc3ccc(NC(=O)C(C)C)cc3n2)cc1 | -42.6 | 0.9 | 10.3 | 6.7 | -5.4 | 3.5
CN(CC(=O)Nc1ccc(S(=O)(=O)N2CCCC2)cc1)Cc1ccc(Cl)cc1Cl | 6.7 | 5.8 | 11.0 | 5.2 | -11.4 | -0.3
Cc1ccc(NC(=O)Nc2ccc3c(c2)OCO3)c(Br)c1 | -18.6 | -1.1 | 20.9 | -6.3 | 18.6* | 0.5
Cc1ccc(S(=O)(=O)/N=C2\C=C(NS(=O)(=O)c3ccccc3)C(=O)c3ccccc32)c(C)c1 | x | 45.7 | x | x | -4.0 | x
O=C(Nc1ccc2nn(-c3ccccc3)nc2c1)c1ccc2c(c1)OCCO2 | 17.4 | -2.9 | -8.3 | -6.1 | 20.8* | x
Cc1cccc2c(=O)c(C(=O)NCCc3ccccc3)c[nH]c12 | 17.5 | 0.0 | 31.5 | -8.9 | -1.0 | 11.7
Cc1ccc(SCC(=O)OC(C)C(=O)NCc2ccccc2)cc1C (configuration not stated) | 9.6 | -0.1 | -6.0 | 4.8 | 0.4 | -11.1
Nc1[nH]n(-c2ccccc2)c(=O)c1N=Nc1ccccc1[N+](=O)[O-] | 18.4 | -0.7 | -2.3 | 1.1 | 21.0* | 8.8
CCN(CC)S(=O)(=O)c1ccc(C(=O)Nc2nnc(NC(=S)Nc3ccccc3)s2)cc1 | 44.7 | 7.5 | 69.9 | 31.9 | 28.2* | 0.1
COCCN(C(=O)c1ccc(N2CCCC2=O)cc1)c1c(N)n(Cc2ccccc2)c(=O)[nH]c1=O | -11.9 | 3.1 | -9.3 | x | 1.1 | -5.9
CCNc1nc(Cl)nc(-c2cn(-c3ccccc3)c3ccccc23)n1 | 41.8 | 1.2 | 18.0 | 2.0 | 12.1* | 59.1
CCCCCCc1ccc(-c2ncc(N)cn2)cc1 | -140.8 | 6.6 | -7.1 | 11.2 | 10.7* | -0.7
Cc1ccc(C(=O)Nc2cccc(NC(=O)c3ccc(C)c([N+](=O)[O-])c3)n2)cc1[N+](=O)[O-] | 33.4 | 8.1 | 1.0 | 21.1 | 14.4* | 22.1
O=C(NCc1nnc(SCC(=O)N2CCCC2)o1)c1ccccc1 | 4.0 | -0.1 | -7.8 | 20.9 | 0.6 | -3.5
CN(Cc1ccccc1)C(=O)CN1C(=O)NC(C)(c2ccc(Cl)cc2)C1=O (configuration not stated) | -12.2 | 1.3 | -19.6 | 1.8 | 2.0 | -5.8
O=C(NCCc1c[nH]c2ccccc12)c1ccc(-n2cnnn2)cc1 | 22.7 | 0.6 | x | 2.6 | 13.1* | -3.3
CSc1ncc(CN2CCc3c([nH]c4ccccc34)C2C(C)(C)C)cn1 (configuration not stated) | 9.8 | 0.5 | -14.2 | 51.5* | -101.4 | x
COc1ccc(Cl)cc1NC(=O)CSc1nnc(C2CC2)n1C | -5.7 | 0.1 | 23.7 | 1.3 | -3.0 | 5.1
CC(=O)c1ccc(N2CCN(C(=O)C3CCN(S(=O)(=O)c4ccc5c(c4)CC(C)N5C(C)=O)CC3)CC2)cc1 (configuration not stated) | 18.9 | -0.1 | -1.2 | 5.1 | -0.1 | 5.7
O=C(NC(=S)Nc1cccc2c(O)cccc12)c1ccccc1[N+](=O)[O-] | 40.4 | -0.4 | 2.8 | 6.8 | 33.6* | 10.3
N#C/C(=C(/O)c1ccc([N+](=O)[O-])o1)c1nc2ccccc2[nH]1 | 39.5 | 19.6 | 59.9 | 71.9* | 0.4 | -3.5
SMILES | Mdm2 MdmX PPI | MPTP inh | CSC inhib | SKKanGAS inh | NR3A LBD binder | Beta apoptosis
COc1ccc(C(=O)Nc2ccc(OCc3ccccc3)cc2)cc1[N+](=O)[O-] | -10.9 | 15.4 | -7.6 | 8.6 | 34.2* | 3.1
CC1Cc2ccccc2N1C(=O)CSc1nnc2c(n1)[nH]c1ccccc12 (configuration not stated) | 28.3 | -1.4 | 6.5 | 15.3 | 22.3* | 5.1
COc1ccc(C(=O)N2CCCC(Nc3ccc(C(C)C)cc3)C2)c(OC)n1 (configuration not stated) | 17.2 | 8.3 | 0.7 | 10.1 | -0.3 | 5.5
O=C(CN1C(=O)c2ccccc2S1(=O)=O)N1CCCCC1 | -0.5 | -1.0 | -9.6 | 28.0 | -6.3 | 4.0
CC(=O)NC(c1cccs1)c1cc([N+](=O)[O-])c2cccnc2c1O (configuration not stated) | x | -1.7 | 98.5* | 14.7 | -7.0 | 89.7*
Cc1c(C)n(CCc2ccccc2)c2ncnc(NCCCN(C)C)c12 | 22.0 | -0.7 | 76.5* | -5.3 | -1.0 | 3.0
Nc1nnc(SCC(=O)OCC(=O)NC2CCCCC2)s1 | -10.1 | -0.3 | 92.4* | 1.6 | 1.4 | 4.3
COc1ccc(-c2coc3cc(OC)cc(O)c3c2=O)cc1 | -149.3 | 0.5 | -7.0 | 0.1 | -45.7 | 1.0
Cc1nn(Cc2ccc(Cl)c(Cl)c2)c(C)c1NC(=O)c1cc(-c2ccc3c(c2)OCO3)on1 | 33.7 | 6.3 | 80.6* | 33.7 | 0.9 | 18.7
O=C(CN1C(=O)NC2(CCCCC2)C1=O)Oc1ccc2ccc(=O)oc2c1 | -13.0 | -0.9 | 13.6 | x | 0.3 | -8.8
CCOC(=O)Nc1ccc2nc(Sc3ccc(Cl)cc3)sc2c1 | 46.7 | 2.3 | 85.1* | 23.9 | -17.4 | 20.2
O=C(NC(c1ccc(Cl)cc1)c1cnccn1)C1CCN(CCCOc2ccccc2)CC1 (configuration not stated) | x | -2.2 | x | x | x | x
Cc1ccc(C(=O)/C=C/c2ccc3c(c2)OCCO3)c(O)c1 | -58.1 | 0.5 | 33.9 | 30.0 | -6.8 | 2.0
O=C(Nc1ccc2nn(-c3ccccc3)nc2c1)c1ccc(Br)o1 | -6.5 | 12.0 | -1.7 | 4.4 | 18.9* | 15.5
COc1ccc(C(=O)Nc2ccc(Nc3ccccc3)cc2)cc1[N+](=O)[O-] | 12.8 | 0.6 | u | 19.5 | 27.9* | 15.9
Cc1ccccc1-c1noc(-c2ccc(O)cc2)n1 | -131.9 | 32.8 | 95.9* | 12.4 | 10.0 | 25.4
CCc1ccc(-c2nc(CN3CCC(C(=O)N4CCN(c5ccccn5)CC4)CC3)c(C)o2)cc1 | 26.8 | 1.4 | x | x | 1.1 | 0.7
O=[N+]([O-])c1ccc(S(=O)(=O)Nc2ccc(-c3csc(-c4ccccc4)n3)cc2)cc1 | 38.4 | x | 100.3* | 66.5* | x | 9.3
Cc1ccc(C(=O)NC(=S)N(C)C2CCCCC2)cc1Br | 33.2 | -1.5 | 23.0 | 84.9* | x | 8.0
Cc1ccc(C(=O)NC(=S)NNC(=O)c2ccccc2)cc1 | 22.2 | 9.5 | -15.5 | 76.6* | 1.9 | 2.2

Screens as filed in PubChem BioAssay.
